According to PubChem BioAssay (NCATS):

What was measured:
[1] = qHTS profiling of the MIPE4 collection as inhibitors of Plasmodium falciparum (3D7) proliferation (AID 743344);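 also: scaled between DMSO vehicle wells and 0.29 µM artemisinin as full inhibition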; conditions: P. falciparum 3D7 in erythrocytes, SYBR Green DNA fluorescence, 72 h; at 28.5 µM unless noted
Procedure, shortened: (§1)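 Parasite DNA was quantified by SYBR Green I fluorescence (ex 485, em 535 nm) after overnight lysis in saponin/Triton buffer at room temperature. Cultures at 0.3% parasitemia and 2.5% hematocrit were first exposed to compound for 72 h at 37 C; signals were normalised to artemisinin (0.29 uM) and vehicle wells.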

[2] = qHTS profiling of the MIPE4 collection as inhibitors of Plasmodium falciparum (DD2) proliferation (AID 743345); conditions: P. falciparum Dd2 in erythrocytes, SYBR Green DNA, 72 h; at 28.5 µM unless noted
Procedure, shortened: as §1

| Structure (SMILES) | parasite growth, % of DMSO control [1] [%] | parasite growth remaining, % of DMSO control (lower = more inhibition) [2] [%] |
| --- | --- | --- |
| CC(C)C[C@H](CC(=O)O)C(=O)N[C@@H](Cc1c[nH]c2ccccc12)C(=O)N[C@@H](C)c1ccccc1 | 79.9 | 77.8 |
| CN(C)c1cc(NC(=O)CNC(C)(C)C)c(O)c2c1C[C@@H]1C[C@H]3[C@H](N(C)C)C(=O)C(C(N)=O)=C(O)[C@@]3(O)C(=O)C1=C2O | 83 | 90.5 |
| CCCCCCCCCCCC1=C(O)C(=O)C=C(O)C1=O | 54.7 | 63.9 |
| COCCOc1nc(-c2ccc(Cl)c(Cl)c2)n(-c2ccc(NC(=O)CCl)cc2)n1 | 20.8 | 64 |
| COc1ccc2c(Oc3ccc(NC(=O)c4c(C)n(CC(C)(C)O)n(-c5ccccc5)c4=O)cc3F)ccnc2c1 | 18.3 | 60.9 |
